# Assay results: ChEMBL document CHEMBL5308541, “MAIP: An Open-Source Tool to Enrich High-Throughput Screening Output and Identify Novel, Druglike Molecules with Antimalarial Activity” (ACS Med Chem Lett, 2023)
# Screen size: about 4,800 compounds; about 410 (8.5%) showed an effect of 50% or more. Shown is part of a subset that was picked to be rich in strong results.
# System: Plasmodium falciparum
# Assay: Confirmatory screen in NF54 pLDH assay, in single point, at 2uM, 72h
# Format: functional, Erythrocyte
# Conditions: timepoint 72 hour
row,Structure (SMILES),% Inhibition
1,Nc1ccc(-c2cc(OC(F)(F)F)ccc2O)cn1,14%
2,Brc1cccc(NCCNC2CCN(Cc3cccnc3)CC2)c1,41%
3,CCN1CCC[C@H](Nc2cccc(-n3ccnc3)n2)C1,32%
4,CCCc1cccc(CNC2CCN(C3CCN(C)CC3)CC2)c1,71%
5,COCCN1CCC[C@H](CNCc2cnn(-c3ccc4ccccc4c3)c2)C1,13%
6,Nc1nc(NCC2CCN(CCc3ccccc3)CC2)cc([C@H]2C[C@@H](N)C2)n1,26%
7,CC(C)CCOc1ccc2[nH]c(-c3cc(N4CCC[C@@H]4CS(C)(=O)=O)ccn3)cc2c1,98%
8,CCOc1cc(C(=O)NC2CCN(CC3CCCC3)CC2)cc(-c2ccccc2)c1OC,99%
9,COc1ccc(CNCc2cc3ccccc3[nH]2)cc1CN(C)C,36%
10,N[C@H]1CC[C@@H](NC2CCN(c3ccc(F)c(F)c3)CC2)CC1,35%
11,N#Cc1ccc(N2C[C@H](COCC3CC3)C3(CCN(Cc4cccc(O)c4)CC3)C2)cc1C(F)(F)F,89%
12,COCCN1CC[C@H](CN(C)c2ccnc3cc(Cl)ccc23)C1,102%
13,COc1ccc2nc3cc(Cl)ccc3c(O)c2c1,39%
14,COc1ccc2cc(-c3cc(N)ccn3)[nH]c2c1,89%
15,Cc1ccc2nccc(N3CCC(N4CCC(O)CC4)CC3)c2c1,12%
16,Cc1nc(N2CCN(C)CC2)cc(N2CCN(S(=O)(=O)c3ccccc3C(F)(F)F)CC2)n1,56%
17,Clc1cccc(N2CC[C@H](CNC3CCN(Cc4ccco4)CC3)C2)c1,97%
18,NCC1(O)CCN(c2ccnc3cc(F)c(Cl)cc23)CC1,97%
19,CC(C)c1ccc(-c2noc(CCN3CCN(CCCN(C)C)CC3)n2)cc1,30%
20,COCCN1CCC[C@@]2(CCN(c3ccnc4cc(Cl)ccc34)C2)C1,101%
21,O=C(Nc1cnc2c(c1)COCC2)c1cc2c(OC(F)(F)F)cccc2[nH]1,102%
22,Cc1ccccc1-c1cccc(N2CCC(NCC3CCNCC3)CC2)c1,100%
23,FC(F)(F)c1ccc(N2CCC[C@H](NC3CCN(Cc4ccco4)CC3)C2)nc1,38%
24,CC(CNc1nc(NCC(C)N2CCOCC2)c2cc(Cl)ccc2n1)N1CCOCC1 (stereo not given),102%
25,CN(C)C1CCN(CCN[C@H]2CCc3ccc(F)cc32)CC1,97%

row,Structure (SMILES),% Inhibition
1,CCN(Cc1[nH]c2ccc(Cl)cc2c1C)CC1CCN(C2CCN(C)CC2)CC1,102%
2,Cc1cnccc1NCCNCc1cnc(N2CCCCC2)nc1,62%
3,Cc1cc(NC[C@H](O)COc2ccc(F)cc2)nc2ccccc12,81%
4,COC(CN(Cc1nc(N)nc(Nc2ccc(C)cc2)n1)Cc1nc(N)nc(Nc2ccc(C)cc2)n1)OC,94%
5,COc1ccc2c(O)c(Br)c(C)nc2c1,72%
6,COc1ccc2c(N3CC[C@H](CN4CCCC4)C3)ccnc2c1,102%
7,Cc1cc(N2CCC(NC3CCCC3Cc3ccc(F)cc3)CC2)nc(N)n1 (stereo not given),103%
8,COCCNc1nc(N[C@@H](C)c2ccccc2)c2ccccc2n1,92%
9,CNc1nc(C)cc(N[C@@H]2COc3ccccc3C2)n1,89%
10,Cc1ccc(-c2cccc3c(C(=O)NCCCN4CCC(N5CCCCC5)CC4)cc(C)nc23)cc1,103%
11,COc1ccc2[nH]cc(-c3ccc(N)nc3)c2c1,-21%
12,Cc1cc(N2CCC(NCCCN3CCCc4ccccc43)CC2)nc(N)n1,88%
13,OC[C@H](CNCc1cc2ccc(F)cc2[nH]1)c1ccccc1Cl,82%
14,c1ccc(-c2nc3c(c(NCCNc4ncccn4)n2)CCC3)nc1,23%
15,Cc1cc(N2CCC(Nc3ccnc4ccncc34)CC2)nc(C)n1,7%
16,CC1(N2CCC2)CCC(NC[C@H]2CCN(Cc3ccccc3)C2)CC1 (stereo not given in full),66%
17,CNc1nc(C)c(-c2ccnc(Nc3cccc(S(C)(=O)=O)c3)n2)s1,45%
18,Clc1ccc2[nH]c3c(c2c1)CCCC3NC1CCN(C2CCOC2)CC1 (stereo not given),96%
19,COc1ccc(-c2cc(-c3ccccc3O)n([C@@H]3C(=O)Nc4ccc(Br)cc43)n2)cc1,46%
20,CN(CCCc1cc(-c2ccc(F)cc2)n[nH]1)CC1CCNCC1,17%
21,CNc1nc(N[C@H]2CCCN(Cc3ccc(Cl)cc3)C2)nc2c1CCC2,100%
22,Oc1ccc(OC(F)(F)F)cc1-c1ccc2nccn2n1,92%
23,COc1ccc2c(C)cc(NCCCN3CCC[C@H](C(N)=O)C3)nc2c1,100%
24,Nc1ccnc(-c2cccc3[nH]ccc23)c1,0%
25,CN(Cc1cn(CC(N)=O)c2ccccc12)CC1CCN(CCc2ccc(F)cc2)CC1,41%

row,Structure (SMILES),% Inhibition
1,O=C1CN(C(=O)c2ccnc3ccccc23)CCN1Cc1ccccc1F,63%
2,COc1ccc2[nH]cc(C3=CCN(c4ccc5nnc(-c6ccccc6F)n5n4)CC3)c2c1,41%
3,c1ccc(CCC23CN(Cc4ccccn4)CC2CN(Cc2ccns2)C3)cc1 (stereo not given),88%
4,Cc1ccc(-c2cc(C(=O)NC3CCN(C4CCN(C)CC4)CC3)n[nH]2)cc1C,102%
5,CC(C)c1ccc(CN2CCC[C@@](O)(CNCCN3CCNCC3)C2=O)cc1,29%
6,Cc1ccc2nc(CCCNC3CCN(c4cc(C)nc(N)n4)CC3)oc2c1,59%
7,Cc1c(CN2CCC(O)(Cn3ccnc3)CC2)[nH]c2c(Cl)cccc12,99%
8,CCCN1CCC(N2CC(c3cccnc3)C(c3nc(C4CCCC4)no3)C2)CC1 (stereo not given),10%
9,CN(C[C@H](O)COc1cccc(CNCCCOc2cccnc2)c1)C1CCCCC1,44%
10,CN1CCN(CCOc2ccccc2CN(C)Cc2cc3cc(F)ccc3[nH]2)CC1,104%
11,OC1(c2ccc(Cl)cc2)CCN(C[C@@H]2CCCN3CCCC[C@H]23)CC1,88%
12,Nc1ccc(Nc2ccc(F)cc2)c2ccncc12,70%
13,COc1ccc2cc(NC(=O)c3cc(-c4c(C)nn(C)c4C)[nH]n3)cnc2c1,81%
14,c1ccc(-c2ccnc(C3CCN(CC45CNCC4C5)CC3)n2)cc1 (stereo not given),96%
15,Nc1cc(N2CCC(c3nc4cc(F)ccc4[nH]3)CC2)nc(N2CCOCC2)n1,42%
16,C[C@@H](CNC1CCN(C2CCN(C)CC2)CC1)c1cccc(Cl)c1,103%
17,O=C(NCCNc1ccnc2ccncc12)c1ccc(C(F)(F)F)cc1,43%
18,CCOc1ccc2nc(N3CCC(N4CCC([C@H](O)c5cccnc5)CC4)CC3)nc(C)c2c1,8%
19,Cc1nc(-c2ccccn2)nc(NC2CCN(CC(F)F)CC2)c1C,24%
20,COC(=O)c1cn(CCNc2ccnc3cc(Cl)ccc23)cc2c(O)nnc1-2,103%
21,CN1CCN(CCCCNC2CC3CCC(C2)N3Cc2ccccc2)CC1 (stereo not given),41%
22,Cc1cc(N2CCC(N(C)Cc3cc(-c4ccccc4)n[nH]3)CC2)nc(N)n1,52%
23,Cc1ccc2[nH]c(CNC[C@@H](CO)C3CCC3)cc2c1C,80%
24,CCN1CCC(N2CCC(C(=O)NCCc3ccc(OC(F)(F)F)cc3)CC2)CC1,53%
25,COc1ccnc(NCCCc2nc(-c3ccncc3)cs2)n1,64%
